From PubChem BioAssay
The source made the active and inactive calls. Unless noted, how the calls were made is not given here.

Tests used:
[1] = HepG2 liver cancer cell viability effects, profiling panel, resazurin fluorescence, 24 h, PK04 Diversity Set (AID 1172); conditions: higher = more signal
[2] = basal S. cerevisiae growth modulation, no modifier, primary screen, OD600, strain BY4716, 24 h, basal condition (AID 1173); conditions: OD600, 24 h, higher = more signal, called active from +8 up or from −8 down
[3] = MM1S myeloma cell viability, profiling panel, resazurin fluorescence, basal, 24 h, PK04 Diversity Set (AID 1174); conditions: higher = more signal, called active from +8 up or from −8 down;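 further: MM1S multiple myeloma cell line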
[4] = target: Dihydroorotate dehydrogenase (quinone), mitochondrial (Plasmodium falciparum (isolate 3D7)) (UniProt Q08210); assay: PfDHODH enzyme inhibitors, primary screen, biochemical, C-terminal His tag, absorbance 600 nm (AID 1175); conditions: DCIP absorbance 600 nm, higher = more signal, called active from +8 up or from −8 down;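 further: recombinant parasite enzyme with a five histidine tag at its C terminus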
[5] = P. aeruginosa biofilm formation inhibitors, primary screen, strain PAO1, LB-PBS medium, absorbance 600 nm (AID 1176); conditions: P. aeruginosa PAO1 growth/biofilm, A600, 12 h; higher = more signal
[6] = S. cerevisiae RM11-1a growth modifiers, primary screen, strain RM11-1a, OD600, basal, 24 h (AID 1177); conditions: OD600, 24 h, higher = more signal, called active from +8 up or from −8 down;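 further: cultures grown under basal conditions with no added stressor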
[7] = E. coli acrAB mutant growth effects, primary screen, E. coli filamentation inducers, strain DRC39, OD650, 24 h (AID 1178); conditions: higher = more signal, called active from +8 up or from −8 down;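 further: growth measured as culture turbidity by optical density at 650 nm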
[8] = E. coli acrAB mutant growth effects, primary screen, E. coli filamentation inducers, strain DRC39, OD650, 48 h (AID 1179);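 further: screen aims at cell division blockers that make cells filament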; conditions: E. coli DRC39 delta-acrAB growth, higher = more signal, called active from +8 up or from −8 down
[9] = RPMI8226 myeloma cell viability, profiling panel, resazurin fluorescence, basal, 24 h, PK04 Diversity Set (AID 1180); conditions: higher = more signal;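 further: RPMI8826 multiple myeloma cell line at 5000 cells per well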
[10] = target: E3 ubiquitin-protein ligase XIAP (Homo sapiens) (UniProt P98170); assay: XIAP binders, primary screen, biophysical, small-molecule microarray, fluorescence 635 nm (AID 1181); conditions: small-molecule microarray binding, higher = more signal;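 further: score merges 667 nm emission and signal to noise over triplicate slides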
[11] = test system: XIP peptide (Xip251-270) binding; assay: small-molecule binders of XIP peptide, primary screen, biochemical, small-molecule microarray, fluorescence 635/667 nm, 0.1 µg/mL protein (AID 1182); conditions: fluorescent protein binding, 635 nm, higher = more signal, called active from +8 up or from −8 down
XIP peptide (Xip251-270) = assay: small-molecule binders of XIP peptide, primary screen, biochemical, small-molecule microarray, fluorescence 635/667 nm, 0.5 µg/mL protein (AID 1183); conditions: small-molecule microarray binding, fluorescence 635 nm; higher = more signal
[12] = Plasmodium falciparum growth inhibition, primary screen, strain 3D7, DAPI fluorescence, 100 nL (AID 1184);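 further: parasites grown inside human red blood cells in medium with human serum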; conditions: P. falciparum 3D7 growth, 3 d, higher = more signal
[13] = target: Homeobox protein Hox-A13 (Mus musculus) (UniProt Q62424); assay: inhibitors of HoxA13-DNA binding, primary screen, biochemical, fluorescence polarization, labeled oligonucleotide (AID 1185); conditions: 15 min, higher = more signal, called active from +8 up or from −8 down
[14] = inhibitors of hydroxyurea-induced Chk1 phosphorylation, primary screen, imaging, HeLa, phospho-Chk1 antibody, percent positive cells (AID 1186); conditions: hydroxyurea-induced phospho-Chk1 immunofluorescence imaging, higher = more signal
[15] = inhibitors of hydroxyurea-induced Chk1 phosphorylation, primary screen, imaging, HeLa, phospho-Chk1 nuclear intensity (AID 1187); conditions: hydroxyurea-induced phospho-Chk1 immunofluorescence imaging, higher = more signal

Sequence of E3 ubiquitin-protein ligase XIAP (Homo sapiens) (P98170 whole entry, looked up): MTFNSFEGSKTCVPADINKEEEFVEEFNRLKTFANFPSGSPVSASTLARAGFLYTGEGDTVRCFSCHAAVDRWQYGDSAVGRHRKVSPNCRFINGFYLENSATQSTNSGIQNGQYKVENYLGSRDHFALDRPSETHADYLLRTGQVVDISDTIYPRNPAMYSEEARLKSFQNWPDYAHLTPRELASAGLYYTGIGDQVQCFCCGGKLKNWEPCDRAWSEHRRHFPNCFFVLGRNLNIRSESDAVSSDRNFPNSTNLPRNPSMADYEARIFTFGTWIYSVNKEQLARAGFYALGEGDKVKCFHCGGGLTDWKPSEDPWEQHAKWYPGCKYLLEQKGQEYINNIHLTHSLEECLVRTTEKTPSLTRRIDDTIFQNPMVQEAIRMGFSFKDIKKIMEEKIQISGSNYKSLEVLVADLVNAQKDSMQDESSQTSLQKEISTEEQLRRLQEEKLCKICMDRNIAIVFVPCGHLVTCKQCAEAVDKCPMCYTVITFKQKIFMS
Sequence of Dihydroorotate dehydrogenase (quinone), mitochondrial (Plasmodium falciparum (isolate 3D7)) (Q08210 whole entry, looked up): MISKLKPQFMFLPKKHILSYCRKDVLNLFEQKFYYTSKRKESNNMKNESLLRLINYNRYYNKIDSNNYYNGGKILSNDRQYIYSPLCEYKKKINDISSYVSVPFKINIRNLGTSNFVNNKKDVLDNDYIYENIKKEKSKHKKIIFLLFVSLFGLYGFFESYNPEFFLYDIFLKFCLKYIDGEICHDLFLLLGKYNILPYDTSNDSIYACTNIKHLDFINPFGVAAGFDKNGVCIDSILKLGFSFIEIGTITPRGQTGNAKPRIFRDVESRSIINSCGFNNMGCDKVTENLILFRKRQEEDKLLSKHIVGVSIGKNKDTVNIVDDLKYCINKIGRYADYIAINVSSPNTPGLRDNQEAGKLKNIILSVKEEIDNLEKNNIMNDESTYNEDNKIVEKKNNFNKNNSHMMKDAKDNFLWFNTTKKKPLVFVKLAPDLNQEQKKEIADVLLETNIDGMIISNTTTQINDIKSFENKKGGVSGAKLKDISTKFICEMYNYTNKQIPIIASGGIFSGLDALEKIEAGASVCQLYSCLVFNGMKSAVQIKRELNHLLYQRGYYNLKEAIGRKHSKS
Sequence of Homeobox protein Hox-A13 (Mus musculus) (Q62424 whole entry, looked up): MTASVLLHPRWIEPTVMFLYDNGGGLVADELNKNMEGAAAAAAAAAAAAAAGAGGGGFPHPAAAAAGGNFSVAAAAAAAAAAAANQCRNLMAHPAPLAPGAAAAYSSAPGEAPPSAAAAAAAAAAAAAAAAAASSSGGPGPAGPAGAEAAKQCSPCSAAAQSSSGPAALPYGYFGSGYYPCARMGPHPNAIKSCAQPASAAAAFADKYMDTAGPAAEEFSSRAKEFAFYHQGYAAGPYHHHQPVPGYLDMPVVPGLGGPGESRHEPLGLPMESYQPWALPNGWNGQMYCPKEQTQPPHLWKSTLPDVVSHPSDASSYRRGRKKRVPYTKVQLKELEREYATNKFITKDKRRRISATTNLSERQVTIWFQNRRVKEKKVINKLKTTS

| SMILES | z-score [1] | z-score [2] | z-score [3] | composite z-score [4] | z-score [5] | z-score [6] | z-score [7] | z-score [8] | z-score [9] | composite z-score [10] | composite z-score [11] | composite z-score (XIP peptide (Xip251-270)) | z-score [12] | z-score [13] | z-score [14] | z-score [15] |
| --- | --- | --- | --- | --- | --- | --- | --- | --- | --- | --- | --- | --- | --- | --- | --- | --- |
| CCC[C@@H]1C=C(C(=O)OCC)[C@H](c2ccccc2)N1S(=O)(=O)c1ccc(C)cc1 | -0.197 | 1.53 (inactive) | -0.37 (inactive) | -0.0973 (inactive) | 0.0362 (inactive) | 1.84 (inactive) | -0.213 (inactive) | 0.0062 (inactive) | -1.89 | -0.0696 | 0.406 (inactive) | 0.681 | -2.11 | -0.624 (inactive) | 0.144 (inactive) | 0.0243 (inactive) |
| C=CCC(OC(C)=O)[C@@H]1[C@@H](N(Cc2ccc(-c3ccccc3)cc2)C(=O)c2cccc3ccccc23)c2cc(OCCCO)ccc2N1C(=O)c1ccc2ccccc2c1 (some centres not stated) | -0.784 | -0.185 (inactive) | -0.967 (inactive) | -0.318 (inactive) | 0.48 (inactive) | -0.865 (inactive) | 0.144 (inactive) | -0.455 (inactive) | -1.3 | -0.0017 | 0.15 (inactive) | -0.0461 | -1.76 | -1.33 (inactive) | -0.293 (inactive) | -0.006 (inactive) |
| O=C1O[C@H](c2ccccc2)[C@H](c2ccccc2)N2[C@H]1[C@@H](C(=O)NC[C@H](O)c1ccccc1)[C@]1(C(=O)Nc3ccc(C#CCCO)cc31)[C@H]2c1ccccc1OCCO | 1.19 | 0.904 (inactive) | -1.12 (inactive) | -0.532 (inactive) | 0.517 (inactive) | 1.48 (inactive) | 0.439 (inactive) | -0.467 (inactive) | -0.591 | -0.209 | 0.419 (inactive) | 0.693 | -1.4 | -4 (inactive) | 0.125 (inactive) | 0.46 (inactive) |
| CC(C)C[C@@H]1NC(=O)[C@@H]2C[C@H](C(=O)NCCCC[N+](C)(C)C)[C@H](c3ccc(O)cc3)N2C1=O | -0.965 | 0.166 (inactive) | -0.524 (inactive) | -31.3 (active) | 0.876 (inactive) | 0.0138 (inactive) | 0.382 (inactive) | 0.581 (inactive) | -0.866 | -0.128 | 1.03 (inactive) | 0.858 | -0.174 | -1.73 (inactive) | 0.757 (inactive) | 0.0766 (inactive) |
| C=CC(CO)NC(=O)OCC1c2ccccc2-c2ccccc21 (configuration not stated) | 0.072 | -1.46 (inactive) | 0.358 (inactive) | -1.28 (inactive) | 0.0117 (inactive) | -0.917 (inactive) | -0.712 (inactive) | -0.616 (inactive) | 0.388 | -0.125 | 1.62 (inactive) | 0.162 | 1.42 | 0.0393 (inactive) | 0.145 (inactive) | 0.42 (inactive) |
| CC(C)C[C@@H]1NC(=O)[C@@]23C(=O)N[C@@H](Cc4ccccc4)C2[C@H](C)[C@@]2(C)O[C@H]2C3/C=C/C/C=C\CNC(=O)[C@@H](CC(C)C)NC1=O (some centres not stated) | 0.175 | -1.08 (inactive) | -0.102 (inactive) | -0.0599 (inactive) | 0.0937 (inactive) | -0.664 (inactive) | 0.495 (inactive) | -0.323 (inactive) | 0.292 | -0.0752 | 0.549 (inactive) | 0.414 | -0.0432 | -6.77 (inactive) | -0.0685 (inactive) | 0.0529 (inactive) |
| O=C1NC(=O)C2C1C=CC(C(O)c1cccc(O)c1)N2Nc1ccc(Cl)cc1Cl (configuration not stated) | -1.79 | -13.3 (active) | -1.31 (inactive) | 1.03 (inactive) | 0.695 (inactive) | 0.915 (inactive) | -0.526 (inactive) | -3.39 (inactive) | -1.69 | -0.039 | -0.186 (inactive) | 0.199 | -0.0722 | -5.1 (inactive) | 0.684 (inactive) | 0.194 (inactive) |
| CN(C)CCCC[C@@H]1NC(=O)[C@@H]2C[C@H](C(=O)NCc3ccc(F)cc3)[C@H](c3ccc(O)cc3)N2C1=O | -0.188 | 0.444 (inactive) | -0.0976 (inactive) | -1.14 (inactive) | 0.559 (inactive) | -0.605 (inactive) | 0.012 (inactive) | 0.0344 (inactive) | -0.0587 | -0.0448 | -0.23 (inactive) | 0.886 | -0.532 | -1.16 (inactive) | 0.336 (inactive) | 0.142 (inactive) |
| NC(=O)NCC#Cc1ccc2c(c1)[C@]1(C(=O)N2)[C@H](C(=O)N2CCCCCCC2)[C@H]2C(=O)O[C@H](c3ccccc3)[C@H](c3ccccc3)N2[C@@H]1c1ccc(O)cc1 | 0.0542 | 0.319 (inactive) | 0.678 (inactive) | 0.246 (inactive) | 1.92 (inactive) | 0.0562 (inactive) | 0.271 (inactive) | -0.194 (inactive) | -0.018 | 0.751 | 0.123 (inactive) | 0.833 | 0.285 | -0.376 (inactive) | 0.0378 (inactive) | -0.144 (inactive) |
| CCOC(=O)C[C@H]1[C@H](OC(=O)c2ccc(-c3ccccc3)cc2)[C@@H](NC(=O)c2ccc3ccccc3c2)c2cc(OCCCO)ccc2N1C(=O)c1ccccc1 | -0.491 | 1.31 (inactive) | -0.483 (inactive) | 0.622 (inactive) | 0.055 (inactive) | 1.13 (inactive) | -0.0319 (inactive) | -0.0532 (inactive) | -0.221 | 0.0454 | 0.377 (inactive) | -0.0506 | -0.633 | -1.35 (inactive) | 0.0034 (inactive) | 0.241 (inactive) |
| C=CCC(OC(C)=O)[C@@H]1[C@@H](N(Cc2cc3ccccc3o2)C(=O)Cc2ccc(OC)cc2)c2cc(OCCCO)ccc2N1C(=O)Cc1ccc2ccccc2c1 (some centres not stated) | -1.22 | -0.379 (inactive) | 0.499 (inactive) | 0.65 (inactive) | -0.17 (inactive) | 0.101 (inactive) | -0.529 (inactive) | -0.94 (inactive) | -0.216 | 0.308 | -0.324 (inactive) | -0.375 | -2.15 | -1.62 (inactive) | 0.405 (inactive) | 0.517 (inactive) |
| O=C1N(Cc2ccccc2)c2ccccc2[C@H]2OC(c3ccc(OCCCO)cc3)=N[C@@]12Cc1ccccc1 | -1.46 | -0.084 (inactive) | -3.4 (inactive) | 0.983 (inactive) | 0.565 (inactive) | 2.15 (inactive) | 0.383 (inactive) | -0.362 (inactive) | -3.36 | 0.0297 | 0.447 (inactive) | 0.821 | -2.41 | -2.4 (inactive) | -0.335 (inactive) | -0.59 (inactive) |
| CCOC(=O)C1=C[C@@H](C(C)(C)C)N(S(=O)(=O)c2ccc(C)cc2)[C@H]1c1ccccc1Cl | -0.421 | 1.51 (inactive) | -0.763 (inactive) | 0.0477 (inactive) | 0.188 (inactive) | 1.73 (inactive) | -0.544 (inactive) | -0.468 (inactive) | -1.74 | 0.227 | 0.646 (inactive) | 0.705 | -1.65 | 0.649 (inactive) | 0.271 (inactive) | -0.0709 (inactive) |
| C=CCNC(=O)[C@@H]1[C@H]2C(=O)O[C@H](c3ccccc3)[C@H](c3ccccc3)N2[C@H](c2ccccc2OCCO)[C@@]12C(=O)N(C(=O)OCCOC)c1ccc(C#CCCO)cc12 | -0.301 | 0.858 (inactive) | -1.02 (inactive) | -0.202 (inactive) | 1.32 (inactive) | 2.15 (inactive) | 0.251 (inactive) | 0.569 (inactive) | -1.56 | -0.0347 | 0.397 (inactive) | 0.683 | -2.09 | -1.71 (inactive) | -0.37 (inactive) | -0.538 (inactive) |
| C[C@H]1C2[C@H](Cc3ccccc3)NC(=O)[C@]23C(=O)NCC(=O)N2CCC[C@H]2C(=O)NC/C=C\C/C=C/C3[C@@H]2O[C@]12C (some centres not stated) | 0.825 | -1.82 (inactive) | 0.741 (inactive) | -0.173 (inactive) | -0.14 (inactive) | -0.939 (inactive) | 1.02 (inactive) | 0.741 (inactive) | 1.05 | -0.258 | 0.358 (inactive) | 0.341 | 0.876 | -2.22 (inactive) | 0.353 (inactive) | 0.133 (inactive) |
| CC(C)[C@@H](C(=O)O)n1cc(-c2ccccc2)nn1 | -0.606 | -0.291 (inactive) | -0.372 (inactive) | -0.207 (inactive) | -0.145 (inactive) | -0.618 (inactive) | 0.0178 (inactive) | -0.279 (inactive) | -0.874 | 0.0402 | 0.767 (inactive) | 0.237 | 0.273 | -0.769 (inactive) | 0.391 (inactive) | 0.0268 (inactive) |
| COCCOC(=O)N1C(=O)[C@@]2(c3cc(C#CC4(O)CCCCCC4)ccc31)[C@H](c1ccc(OCCO)cc1)N1[C@H](c3ccccc3)[C@H](c3ccccc3)OC(=O)[C@H]1[C@@H]2C(=O)N1CCCCCCC1 | -0.768 | 0.973 (inactive) | -0.418 (inactive) | 0.0448 (inactive) | 1.16 (inactive) | 2.11 (inactive) | -2.2 (inactive) | -1.8 (inactive) | 0.0982 | -0.151 | 0.662 (inactive) | 0.743 | -2.43 | -13.3 (active) | -0.0238 (inactive) | 0.222 (inactive) |
